Molecules are shown by their SMILES. Entries with a potency or affinity are not part of this list. Results filed as inconclusive are left out. A number with no mark means an inactive call.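 The calls were made as follows: active = compound lowering the signal whose fitted half-maximal concentration is at most ten times its top tested dose; inconclusive = flat curve with 30 to 70% loss, or poor fit; inactive = the rest.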

A short description of this assay: Mcl1-dependent cancer cell viability – HMC-1-8 cells, luminescence, dry powder, selectivity assay for A1 inhibitor project, dose response (AID 504415). The conditions noted are these: HMC-1-8 (Mcl1-dependent) viability, Glo luminescence, 24 h; series mostly up to 35 µM; activity change, negative = viability loss: at the top concentration.
Turning to `Cc1ccc(Nc2c([N+](=O)[O-])c(=O)n(C)c3ccccc23)cc1`, the “activity change, negative = viability loss” value is 5.87%.

As to `O=c1oc2ccccc2c(Cl)c1[N+](=O)[O-]`, the “activity change, negative = viability loss” value was 23.9%.

For the compound `Cc1ccc(Nc2c([N+](=O)[O-])c(=O)oc3ccccc23)cc1`, the “activity change, negative = viability loss” value is 10.5%.

With `CCOC(=O)N1CCN(c2c([N+](=O)[O-])c(=O)n(C)c3ccccc23)CC1`, the “activity change, negative = viability loss” value is 8.34%.

For the compound `Cn1c(=O)c([N+](=O)[O-])c(Oc2ccccc2)c2ccccc21`, the “activity change, negative = viability loss” value is 12.5%.

The values above are taken from PubChem BioAssay AID504415 (Broad Institute, 2011).
